# Reference: the supplement of paper PMC8540655
# Unmarked numbers belong to inactive results.
# Test system: Aedes aegypti larvae
# Experiment: larval motility relative to same well at 0 h (fraction); higher = more motile (less active compound), active = 0.4 or less
# Settings: 10 µM
# Summary of the method: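 Aedes aegypti larvae, hatched in pond salt solution with yeast at 25 °C and collected after 18–24 h, were dispensed at about 10 per well (100 µL) in 96-well plates. Compounds were tested at 10 µM, 1% v/v DMSO, with solvent and larvicide control wells on each plate. INVAPP movies (200 frames, 100 ms intervals) were recorded at 0, 2 and 24 h. Relative motility is each well's score divided by its 0 h score, median of three independent larval batches.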
SMILES,larval motility (2 h),larval motility (24 h)
O=C(Nc1[nH]c(=O)ncc1F)c1ccccc1,0.527,0.773
CN(C/C=C/C#CC(C)(C)C)Cc1cccc2ccccc12,0.66,0.879
CC[C@@H]1C(=O)OC[C@@H]1Cc1cncn1C,1.22,0.972
NCC(=O)Nc1ccc(-n2nc(C(F)(F)F)cc2-c2ccc3c(ccc4ccccc43)c2)cc1,0.799,1.81
COc1cc(NS(=O)(=O)c2ccc(C)cc2)c2ncccc2c1,0.89,0.666
CCCC(=O)OCCc1ccccc1,0.51,0.648
CC(C)Nc1ncnc2c1cnn2-c1ccc(Cl)cc1,0.689,0.773
CCCCc1ccc(-c2cc(C(=O)O)cc(-c3ccc(Cl)cc3)n2)cc1,0.642,0.563
O=C1NC(=S)N/C1=C\c1cc(Br)cc(Br)c1O,0.761,0.843
CC(C)CCN1C(=O)C(C2=NS(=O)(=O)c3cc(NS(C)(=O)=O)ccc3N2)=C(O)[C@@H]2[C@H]3CC[C@H](C3)[C@@H]21,0.853,0.888
Fc1ccc(-n2cc(Cn3c(-c4cccc(F)c4)nc4ccccc43)nn2)cc1,0.761,0.415
Cc1c[nH]c(=O)nc1NCc1ccccc1,1.16,0.91
Cc1c(N)cccc1Cn1ccc(OCCc2cccs2)cc1=O,0.953,0.875
Cc1c(OCC(F)(F)F)ccnc1CS(=O)c1nc2ccccc2[nH]1 (stereo not given),1.17,1.38
O=S(=O)(Nc1ccccc1)c1ccc(NC(=S)Nc2ccccc2)cc1,0.779,0.792
Nc1nc2c(ncn2/C=C2/CC2(CO)CO)c(=O)[nH]1,0.842,0.573
O=c1ccc2ncc(=O)n3c2n1CC3CN1CCC(NCc2cc3c(cn2)OCCC3)CC1 (stereo not given),0.641,0.964
C=C(C)n1c(=O)n(Cc2ccccc2C)c2ccccc21,1.39,0.851
CC(C)Oc1ccc(-c2nc(-c3cccc4c3CC[C@@H]4NCCO)no2)cc1C#N,1.2,1.25
CC[C@@]1(O)C(=O)OCc2c1cc1n(c2=O)Cc2cc3c([N+](=O)[O-])cccc3nc2-1,0.324 (active),0.433
C[C@H](NC(CC(=O)c1ccccc1C(F)(F)F)C(=O)O)c1ccccc1 (stereo not given in full),0.873,0.674
O=C(c1ccccc1)N1CCN(c2ccccc2NC(=O)C(Cl)(Cl)Cl)CC1,1.33,0.669
c1cnc(NCc2ccc(CNc3ncccn3)cc2)nc1,1.23,0.598
CC(C)(C)NC(=O)[C@@H]1CN(Cc2cnc3occc3c2)CCN1C[C@@H](O)C[C@@H](Cc1ccccc1)C(=O)N[C@H]1c2ccccc2C[C@H]1O,0.857,0.932
Nc1cccc(-c2nc(N)nc(NC3Cc4ccccc4C3)n2)c1,1.08,0.803
Oc1cccc(C(Nc2nccs2)c2ccc3cccnc3c2O)c1 (stereo not given),1.09,0.912
CCNC(=O)Nc1cc2c(-c3ccnc(C)c3)ccc(CNC(=O)OC)c2cn1,0.695,0.931
COc1cc(NCc2ccc3nc(N)nc(N)c3c2C)cc(OC)c1OC,0.5,0.356 (active)

SMILES,larval motility (2 h),larval motility (24 h)
Oc1c(C(Nc2nc3ccccc3s2)c2ccc(OC(F)F)cc2)ccc2cccnc12 (stereo not given),0.53,1.26
Nc1nc(N)c2c(Sc3ccccc3)cccc2n1,1.24,0.982
[N-]=[N+]=N[C@H]1C[C@H](n2ccc(=O)[nH]c2=O)O[C@@H]1CO,1.11,0.881
C[C@@H]1O[C@@H]1P(=O)(O)O,0.617,0.856
O=C(CC1Sc2ncnn2C1=O)Nc1ccc(Br)cc1 (stereo not given),0.859,0.722
Cc1ncc([N+](=O)[O-])n1CC(O)CN1CCOCC1 (stereo not given),1.3,0.789
Cc1ccc(N2CCC(CCOc3ccc(S(C)(=O)=O)cc3)CC2)nn1,0.943,0.683
COC(=O)Nc1nc2cc(S(=O)c3ccccc3)ccc2[nH]1 (stereo not given),0.769,0.934
COc1ccc2cc3[n+](cc2c1OCCN(CCn1cncn1)Cc1ccc(F)cc1F)CCc1cc2c(cc1-3)OCO2,0.821,0.778
CS(=O)(=O)c1ccc(Oc2ccc(Cl)cc2)cc1,0.907,1.02
Cc1nc(N(C)C(=O)Cc2ccc(-c3ccccn3)cc2)sc1S(N)(=O)=O,1.62,1.81
O=C(O)CCNC(=O)c1ccccc1,0.977,1.03
CC(C)C(=O)N[C@H]1[C@H]([C@H](O)[C@H](O)CO)OC(C(=O)O)=C[C@@H]1N=[N+]=[N-],1.64,1.56
O=C(CCc1ccc2c(c1)OCO2)NCc1ccc(-c2ccccc2F)cc1,0.778,0.677
O=[N+]([O-])/C(Br)=C/c1ccc(Br)o1,1.13,0.796
CC(C)(C)c1cc(CCC(=O)N2CCC2)cc(C(C)(C)C)c1O,0.769,0.774
CC(C)(C)c1ccc(OCCn2nc(C(=O)O)c3ccccc3c2=O)cc1,2.82,3.46
Fc1ccc(-c2nc(-c3c[nH]c4ccc(Br)cc34)[nH]c2-c2ccc(F)cc2)cc1,0.737,0.9
CC(=O)Oc1ccccc1C(=O)Nc1ncc([N+](=O)[O-])s1,1.58,0.824
O=C(NC1CCCc2c1[nH]c1ccc(Cl)cc21)c1ccccn1 (stereo not given),1.38,1.01
COc1ccc(C2=CC(c3c(F)cccc3Cl)n3ncnc3N2)cc1 (stereo not given),0.637,0.619
CCC[C@@H]1C[C@@H](C(=O)N[C@@H]([C@H]2O[C@H](SC)[C@H](O)[C@@H](O)[C@H]2O)[C@H](C)Cl)N(C)C1,0.804,0.885
Oc1c(C(Nc2ccccn2)c2ccccc2)ccc2cccnc12 (stereo not given),0.721,1.07
NC(=O)c1[nH]c2ccc(S(N)(=O)=O)cc2c1-c1ccccc1,0.832,1.05
O=S(=O)(Nc1cccc2cccnc12)c1ccccc1,0.587,0.61
O=C(NN1C(=O)[C@@H]2C3C=CC([C@H]4C[C@@H]34)[C@@H]2C1=O)c1ccc(C(F)(F)F)cc1,0.844,0.599
COc1ccc(CNC(=O)C(NS(=O)(=O)c2ccc3nc(C)sc3c2)C(C)C)cc1 (stereo not given),0.329 (active),0.365 (active)
